We go through 23 compounds from PubChem BioAssay (EPA / NIEHS).

Active and inactive are the calls of the source. Rule for the calls: active = hit-call score of the fitted dose curve at least 0.9, where 1 is the maximum; inactive = score below 0.9.

The target in this experiment is Hepatocyte nuclear factor 3-beta (Homo sapiens) (UniProt Q9Y261). The experiment can be described thus: ATG_FoxA2_CIS: Attagene CIS-FACTORIAL HepG2 Assay for human Forkhead box A2 (FOXA2) (AID 2282942). Conditions: HepG2 cis-reporter transcription factor activity, 24 h; actives raise or lower the signal. The method, boiled down: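 Endogenous transcription factor activity is captured via cis-element-driven reporter transcripts in transfected HepG2. Total RNA taken at 24 h post-dosing; labelled RT-PCR products resolved by capillary electrophoresis. Gain or loss fitted versus DMSO.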
Chain of Hepatocyte nuclear factor 3-beta (Homo sapiens) (Q9Y261 whole entry, looked up): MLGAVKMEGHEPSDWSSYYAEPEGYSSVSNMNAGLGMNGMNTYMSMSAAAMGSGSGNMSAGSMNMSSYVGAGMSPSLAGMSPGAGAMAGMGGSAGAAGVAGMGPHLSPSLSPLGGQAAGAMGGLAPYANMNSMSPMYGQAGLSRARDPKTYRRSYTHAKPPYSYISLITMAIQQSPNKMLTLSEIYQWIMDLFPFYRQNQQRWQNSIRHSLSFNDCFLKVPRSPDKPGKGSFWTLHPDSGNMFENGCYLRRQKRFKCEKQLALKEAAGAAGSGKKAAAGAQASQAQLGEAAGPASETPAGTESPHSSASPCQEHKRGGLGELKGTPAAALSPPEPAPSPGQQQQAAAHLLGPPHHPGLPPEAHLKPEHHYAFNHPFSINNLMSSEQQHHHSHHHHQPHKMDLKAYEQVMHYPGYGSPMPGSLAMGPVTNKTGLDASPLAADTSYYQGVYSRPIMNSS
In the case of `CCOC(=O)CC(C)O` (stereo not drawn), the compound was classed as inactive.

Consider `CCCC(=O)OCCc1ccccc1`, for which the result was inactive.

In the case of `CC1(C)O[C@@H]2[C@@H](CO[C@@]3(COS(N)(=O)=O)OC(C)(C)O[C@@H]23)O1`, the outcome was inactive.

In the case of `[Cl][Au]([Cl])[Cl]`, the compound was classed as inactive.

Consider `CCCCCC(C=O)=Cc1ccccc1`, for which the call was inactive.

Consider `C=CC(C)C#N` (stereo not drawn), for which the compound was called inactive.

Take `C[C@H]1O[C@@H](O[C@H]2[C@@H](O)C[C@H](O[C@H]3[C@@H](O)C[C@H](O[C@H]4CC[C@@]5(C)[C@H](CC[C@@H]6[C@@H]5C[C@@H](O)[C@]5(C)[C@@H](C7=CC(=O)OC7)CC[C@]65O)C4)O[C@@H]3C)O[C@@H]2C)C[C@H](O)[C@@H]1O`: the outcome was inactive.

In the case of `ClC(c1ccccc1)(c1ccccc1)c1ccccc1`, the compound was classed as inactive.

Consider `O=c1c(O)c(-c2ccc(O)cc2)oc2cc(O)cc(O)c12`, for which the compound was classed as inactive.

Turning to `CN1CCOCC1`, the outcome was inactive.

Take `CC/C=C\CC/C=C/CO`: the outcome was inactive.

For `CS(=O)(=O)c1ccc(C2=C(c3ccccc3)C(=O)OC2)cc1`, the compound was classed as inactive.

On to `CC1C2CC(CC2C2CCCC(O)C2)C1(C)C` (stereo not drawn), for which the result was inactive.

Regarding `COC(=O)Nc1ccc(Cl)c(Cl)c1`, the call was inactive.

Turning to `CC(O)C1CCCCC1` (stereo not drawn), the result was inactive.

Take `Oc1c(Cl)cc(Cl)c(Cl)c1Cc1c(O)c(Cl)cc(Cl)c1Cl`: the call was inactive.

Consider `N#Cc1ccc(CC(=O)c2cccc(C(F)(F)F)c2)cc1`, for which the compound was called inactive.

In the case of `COS(=O)(=O)O`, the outcome was inactive.

On to `CCCCCCOC(=O)CCC`, for which the outcome was inactive.

For the compound `COC(C)(C)CCCC(C)CC=O` (stereo not drawn), the outcome was inactive.

With `CSCCC=O`, the compound was called inactive.

With `Brc1ccc(Br)c(Br)c1`, the call was inactive.

For `Cc1cc(C)nc(NS(=O)(=O)c2ccc(N)cc2)n1`, the result was inactive.
